ATXN viability = cell viability loss in ATXN counter-screen | S2 cells (HEK-293 line with an ATXN2-luciferase reporter) viability, CellTiter-Fluor protease fluorescence, 24 h | Potency, µM (top dose mostly 56.7 µM), usual class: cytotoxic | 400,000 compounds, 0.49% hits | AID 651635; further: nearly all actives have a fitted effect of over 40% in size
HT1080 IDH1KD tx = toxicity to HT-1080 IDH1 knockdown cells (counter line). HT-1080 IDH1 knockdown viability, ATP luminescence, 48 h. Potency, µM (series often up to 46.1 µM), for the others: at the highest dose activity, negative = toxicity, most hits filed as cytotoxic. 360,000 compounds, 2% hits. AID 686971;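 further: 0% = DMSO wells and -100% = cell-free medium wells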
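Cytotoxicity counter-line: IDH1KD HT-1080, 48 h, CellTiter-Glo. Curves classed by r2, magnitude and activity.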
HT1080-NT tox = kills 2HG-producing HT-1080-NT fibrosarcoma cells; HT-1080-NT fibrosarcoma viability, CellTiter-Glo ATP luminescence, 48 h; Potency, µM (highest dose often 46.1 µM), for inactives: at the highest dose activity, negative = less viability, most hits filed as cytotoxic; 360,000 compounds, 1.6% hits;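 further: NT is the 2HG producing partner of a matched IDH1 knockdown line; 0% = DMSO-treated cells and -100% = media-only wells without cells; nearly all actives have a fitted effect of over 55% in size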
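Fibrosarcoma NT cells, 750 per well in 5% FBS RPMI, were exposed to compound for 48 hours. Viability: CellTiter-Glo luminescence.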
ATXN2 expr inh = ATXN2 expression inhibition; HEK-293 ATXN2-luciferase reporter, luminescence, 24 h; 360,000 compounds, 0.72% hits; Potency, µM (highest dose often 57 µM), without a hit: top-dose activity change, negative = inhibition, usual class: inhibitors; further: on the % scale 0 is the no-effect control and ±100 the full control effect; nearly all actives have a fitted effect of over 55% in size
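qHTS (up to 57 uM final) was run with 24 h compound exposure of reporter cells at 37 °C. Each well was multiplexed: SteadyGlo luminescence measured ATXN2-luciferase expression after a fluorogenic Gly-Phe-AFC viability readout (25 uM final).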
KB-V1 cytotox = KB-V1 MDR subline cytotoxicity; KB-V1 MDR cells viability, CellTiter-Glo, 72 h; Potency, µM (top dose mostly 46.1 µM), actives largely listed as cytotoxic; 400,000 compounds, 3.4% hits; further: on the % scale 0 is the no-effect control and ±100 the full control effect; nearly all actives have a fitted effect of over 60% in size
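Readout: CellTiter-Glo luminescence, 10 min after addition. Cells: KB-V1 MDR subline, 72 h at 37 degrees C with compound. Analysis: corrected, normalized data fitted to concentration-effect curves.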
KB-3-1 cytotox = KB-3-1 parental cell cytotoxicity. KB-3-1 viability, CellTiter-Glo ATP luminescence, 72 h. Potency, µM (top dose mostly 46.1 µM), hits mostly cytotoxic. 400,000 compounds, 1.4% hits. AID 1347075; further: on the % scale 0 is the no-effect control and ±100 the full control effect; nearly all actives have a fitted effect of over 60% in size
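Viability of parental KB-3-1 cells, measured by CellTiter-Glo luminescence, followed a 72 h incubation at 37 °C with pinned compounds in phenol-red-free DMEM containing 10% FBS.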
* marks the source's active call; other numbers are inactive results; i = inactive; u = inconclusive; x = no result shown; [ ] = dose if it differs, or a comment. The list is not random: actives were taken first. Their share in the collection is about 6.2%. The call rests on the fitted dose curve; in most records, active means well fitted curve in the direction sought with a large enough effect; inconclusive means small, poorly fitted or top-dose-only effect, or another doubt; inactive means no such curve, though single readings can be large; an effect the other way counts as inactive or inconclusive. Potency means the concentration at half of the fitted maximal effect.

SMILES	ATXN viability	HT1080 IDH1KD tx	HT1080-NT tox	ATXN2 expr inh	KB-V1 cytotox	KB-3-1 cytotox
CCCN(CCC)C(=O)CC(c1ccccc1)c1ccc(C)cc1O (stereo not given)	i	u	-3%	-4%	7.3µM*	i
O=C(N1CCN(c2ccc(F)cc2)CC1)C1(c2cccs2)CCOCC1	i	-3%	0%	-9%	23µM*	i
Cc1ccc(C)c(NC(=O)C(OC(=O)c2ccc(CO)cc2)c2ccccc2)c1 (stereo not given)	i	-9%	-14%	11%	i	i
CCC(c1nnnn1-c1ccc2c(c1)OCCO2)N1CCN(c2ccc(C)cc2)CC1 (stereo not given)	i	-14%	-10%	-16%	i	18µM*
COc1ccc(NC(=S)NN(C)C(=S)Nc2ccc(OC)cc2)cc1	i	1.3µM*	1.5µM*	4%	u	u
CC(C)N(C)c1ncnc2c1ncn2[C@H]1CN(Cc2ccc(-c3ccccc3)cc2)C[C@@H](CO)O1	u	u	23µM*	u	i	i
CCCCN1C(=O)C(CC(=O)NCc2cccc3ccccc23)CC(C(=O)N2CCCCCC2)=C1C (stereo not given)	u	-5%	0%	-35%	9.2µM*	u
O=C(CCCCn1c(=O)[nH]c2ccccc2c1=O)NCCC1=CCCCC1	u	1%	2%	1%	16µM*	i
c1ccc2c(c1)nc(NCc1ccc3c(c1)OCO3)n2CCN1CCOCC1	i	0%	-7%	-1%	i	i
O=c1c2ccccc2nc(COc2ccccc2)n1/N=C/c1cn[nH]c1-c1ccccc1	i	-27%	-24%	-6%	21µM*	i
COC(=O)[C@@]12C[C@@H](CC(=O)NCc3ccccc3)C(=O)N(CCc3ccc(OC)c(OC)c3)C1=CCC(C)(C)C2	x	-4%	-21%	x	u	i
Cc1cc(Cl)ccc1NC(=S)NCc1cccs1	i	u	18µM*	-6%	u	i
COc1cc(-c2c(CCO)sc3ccccc23)cc(OC)c1OC	i	u	u	-14%	21µM*	u
COc1ccc(-c2cc(C(F)(F)F)n3nc(C(=O)N4CCCCC4)cc3n2)cc1OC	i	-6%	1%	0%	10µM*	u
O=C(Nc1c(Cl)cncc1Cl)c1ccc(OC(F)F)c(OCC2CC2)c1	x	x	x	-4%	x	x
CCc1ccccc1NC(=O)Cn1nc(-c2cc(C)ccc2C)c2c(c1=O)CCCC2	i	x	x	10%	i	i
Cc1cc(C)c2c(C)nn(C3CCCCC3)c2n1	i	1%	-3%[9.24 µM]	3%	i	i
COc1ccc(C(=O)Nc2ccc3ccccc3c2)cc1OC	i	14%	0%	49%	i	i
COCC(C)n1c(C)cc(C(=O)COC(=O)c2cnc(Cl)c(Cl)c2)c1C (stereo not given)	u	-6%	-1%	-7%	u	i
O=C(NC(c1ccc(Cl)cc1)c1ccccn1)C1CCN(CCOc2ccc(Cl)cc2Cl)CC1 (stereo not given)	i	u	u	-38%	u	u
CCN(CC)C(=O)CC(c1ccc(N(C)C)cc1)c1c(OC)cc(OC)c2ccc(=O)oc12 (stereo not given)	u	0%	3%	-13%	i	i
CCOc1ccc(N2CC(C(=O)Nc3ccc4c(c3)OCO4)CC2=O)cc1 (stereo not given)	i	-6%	-19%	-10%	i	i
O=C(Cc1ccc(Oc2ccccc2)cc1)NO	x	x	x	x	i	i
O=C(Nc1ccc2c(c1)OCCO2)c1cccc(S(=O)(=O)N2CCOCC2)c1	i	0%	8%	42%	21µM*	i
CSc1nnc(CCNC(=O)OC(C)(C)C)o1	i	3%	-2%	x	i	i
CC(=O)NC(c1ccccc1)c1cc(Cl)c2cccnc2c1O (stereo not given)	i	u	u	7.9µM*	u	u

Assay outcomes as filed in PubChem BioAssay.
